HDAC3 inh: HDAC3 deacetylase inhibitors, primary screen, biochemical, fluorescence, cell-free homogeneous. hit rate 0.15% among 320,000. recombinant HDAC3, fluorogenic peptide/trypsin coupled. inhibition, % at 8.3 µM; in the data active = inhibition above about 26%, passing the limit was not always enough
Target sequence (O15379 whole entry, looked up): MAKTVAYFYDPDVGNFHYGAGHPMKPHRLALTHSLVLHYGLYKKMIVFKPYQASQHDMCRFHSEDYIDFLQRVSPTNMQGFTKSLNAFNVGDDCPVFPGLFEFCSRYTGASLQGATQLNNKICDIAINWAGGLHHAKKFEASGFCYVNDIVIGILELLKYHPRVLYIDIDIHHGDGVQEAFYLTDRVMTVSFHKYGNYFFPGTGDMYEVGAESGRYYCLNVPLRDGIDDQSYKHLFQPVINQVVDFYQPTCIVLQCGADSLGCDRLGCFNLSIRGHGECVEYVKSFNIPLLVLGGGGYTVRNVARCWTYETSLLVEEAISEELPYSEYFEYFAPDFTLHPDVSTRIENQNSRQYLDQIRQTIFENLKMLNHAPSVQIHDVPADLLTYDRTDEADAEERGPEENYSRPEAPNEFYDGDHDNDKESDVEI
Rtt109 Vps75: inhibitors of C. albicans Rtt109/Vps75 HAT, primary screen, biochemical, ThioGlo CoA-SH fluorescence, plate reader; inhibition, % at 34.9 µM; purified Rtt109/Vps75, 4 h; hit rate 0.16% among 330,000; AID 540336, 2011; Histone acetyltransferase RTT109 (Candida albicans (strain SC5314 / ATCC MYA-2876)), …;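 active = inhibition of at least 50% in every replicate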
Rce1 inh: yeast Rce1p protease inhibitors, primary screen, biochemical, fluorescence, cell-free homogeneous; CAAX prenyl protease 2 (Saccharomyces cerevisiae (strain ATCC 204508 / S288c)), Q03530; yeast membranes, quenched prenylated peptide cleavage fluorescence; calls only; hit rate 0.27% among 290,000;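 active = fall in fluorescence gain of 50% or more versus controls, with final raw signal at or below 3038400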;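 note: plate controls were neutral control wells for no effect and wells lacking membranes for full effect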
ALR H2O2 inh: inhibitors of human ALR sulfhydryl oxidase, primary screen, biochemical, H2O2 detection, HRP-luminol luminescence, single point. FAD-linked sulfhydryl oxidase ALR (Homo sapiens), P55789. purified ALR, DTT oxidation. inhibition, % (concentration not given with the values). hit rate 3.8% among 290,000;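 active = mean replicate inhibition above about 79%, with every replicate also reaching it, limit read from the data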
Target sequence (P55789 whole entry, looked up): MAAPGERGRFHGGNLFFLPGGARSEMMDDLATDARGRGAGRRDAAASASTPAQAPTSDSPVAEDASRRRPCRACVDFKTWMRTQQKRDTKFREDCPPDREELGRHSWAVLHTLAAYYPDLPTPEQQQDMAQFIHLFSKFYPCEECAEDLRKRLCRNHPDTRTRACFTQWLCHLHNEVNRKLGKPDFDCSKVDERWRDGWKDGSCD
Efflux pump mplx: inhibitors of Candida efflux pumps in yeast, primary screen, S. cerevisiae, Nile Red, multiplex; inhibition, % at 10 µM; S. cerevisiae Candida pump triplex; hit rate 0.44% among 330,000; AID 485275, 2010;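 active = plate passing quality check with inhibition over a set limit, or well fluorescence over plate mean plus 4 SD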;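 note: Nile Red retained in pooled yeast measured as flow cytometry median fluorescence; 0% = buffer negative control and 100% = Enniatin B positive control; higher means more Nile Red kept so more efflux inhibition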
GRK2 aptamer HTS: compounds blocking aptamer binding on GRK2 – biochemical, human GRK2, bead flow cytometry, HTS, primary screen; Beta-adrenergic receptor kinase 1 (Homo sapiens), P25098; FAM-aptamer displacement from GRK2; inhibition of aptamer binding, % at 10 µM; hit rate 0.59% among 330,000;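 active = inhibition of aptamer binding above 40%, roughly 3 SD of noise, on plates passing a quality check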;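 note: median bead fluorescence of bound FAM aptamer so fluorescent compounds give negative values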
* marks the source's active call; other numbers are inactive results. Shown are actives, neighbours in structure and some others; about 4.5% of the full set was active somewhere.

O=S(=O)(Nc1ccc(-c2nc3ccccc3o2)cc1)c1ccccc1 was read as HDAC3 inh -7, Rtt109 Vps75 -5, Rce1 inh inactive, ALR H2O2 inh 3, Efflux pump mplx 0 and GRK2 aptamer HTS 2.
Screening O=[N+]([O-])c1cccc(CN2CCN(c3ncccn3)CC2)c1 returned HDAC3 inh 5, Rtt109 Vps75 -9, Rce1 inh inactive, ALR H2O2 inh -3, Efflux pump mplx 0 and GRK2 aptamer HTS 1.
Screening O=C(NCCCn1ccnc1)C(=O)NCC(c1cccnc1)N1CCN(c2ccccc2)CC1 (stereo not drawn) returned HDAC3 inh -2, Rtt109 Vps75 9, Rce1 inh inactive, ALR H2O2 inh 99*, Efflux pump mplx 0 and GRK2 aptamer HTS 3.
COc1ccc2ccccc2c1C1CC(=O)N2CN(C3CCCCC3)CSC2=C1C#N (stereo not drawn) was read as HDAC3 inh 43*, Rtt109 Vps75 11, Rce1 inh inactive, ALR H2O2 inh -124, Efflux pump mplx 0 and GRK2 aptamer HTS 1.
Screening Cc1ccc(Nc2ccc(C(=O)O)cc2N)cc1 returned HDAC3 inh -9, Rce1 inh inconclusive, ALR H2O2 inh 99*, Efflux pump mplx 0 and GRK2 aptamer HTS 7.
`Cn1ccnc1SCC(=O)Nc1ccc2ccccc2c1` gave HDAC3 inh -5, Rce1 inh inactive, ALR H2O2 inh 11, Efflux pump mplx 0 and GRK2 aptamer HTS 0.
For COC(=O)c1ccc(/C=C2\N=C(SC)SC2=O)cc1 the results were HDAC3 inh -6, Rtt109 Vps75 -2, Rce1 inh inactive, ALR H2O2 inh 99*, Efflux pump mplx -1 and GRK2 aptamer HTS 4.
`Cc1nc(C#N)c(N/N=C/c2c(F)cccc2Cl)o1` gave HDAC3 inh -2, Rtt109 Vps75 -27, Rce1 inh inactive, ALR H2O2 inh 98*, Efflux pump mplx 0 and GRK2 aptamer HTS 0.
Nc1c(C(=O)N2CCCCC2)sc(=S)n1-c1ccccc1 was read as HDAC3 inh 5, Rtt109 Vps75 6, Rce1 inh inactive, ALR H2O2 inh 99*, Efflux pump mplx 0 and GRK2 aptamer HTS 34.
For Cc1cc(C)cc(N2C(=O)CC(Sc3nnnn3-c3ccccc3)C2=O)c1 (stereo not drawn) the results were HDAC3 inh 0, Rtt109 Vps75 4, Rce1 inh inactive, ALR H2O2 inh 9, Efflux pump mplx 0 and GRK2 aptamer HTS 0.
CC(C)c1nc2n[nH]c(N)c2c2c1CSC(C)(C)C2 was read as HDAC3 inh -6, Rtt109 Vps75 -10, Rce1 inh inactive, ALR H2O2 inh 98*, Efflux pump mplx 0 and GRK2 aptamer HTS 3.
CC(=O)c1ccc(N2CCN(Cc3nc4ccccc4[nH]3)CC2)cc1 was read as HDAC3 inh 5, Rtt109 Vps75 -4, Rce1 inh inactive, Efflux pump mplx 0 and GRK2 aptamer HTS 0.
`Cc1cc(N2O[C@]34C=C[C@]25C[C@@H](O)CC[C@]5(C)C3CC[C@]2(C)[C@@H]([C@H](C)/C=C/[C@H](C)C(C)C)CC[C@H]24)no1` (stereo partly drawn) gave Rtt109 Vps75 10, Efflux pump mplx 0 and GRK2 aptamer HTS 2.
For COCc1ccc(C(=O)N2CCCC(Nc3ccc(C(C)C)cc3)C2)o1 (stereo not drawn) the results were HDAC3 inh 7, Rtt109 Vps75 -14, Rce1 inh inactive, ALR H2O2 inh 93*, Efflux pump mplx 1 and GRK2 aptamer HTS 7.
C=CCn1c(NCc2ccc(N(C)C)cc2)nc2ccccc21 was read as HDAC3 inh -4, Rtt109 Vps75 8, Rce1 inh inactive, ALR H2O2 inh 99*, Efflux pump mplx 0 and GRK2 aptamer HTS 1.
`CSCC[C@H](NC(=O)[C@@H]1Cc2ccccc2CN1)C(=O)Nc1ccc2c(c1)OCCO2` gave HDAC3 inh -4, Rtt109 Vps75 -4, Rce1 inh inactive, ALR H2O2 inh -1, Efflux pump mplx 0 and GRK2 aptamer HTS 0.
`COCc1cc(C)nc(OCC(=O)N/N=C/c2ccc(OC)c(O)c2)c1C#N` gave HDAC3 inh 4, Rtt109 Vps75 9, Rce1 inh inactive, ALR H2O2 inh 99*, Efflux pump mplx 0 and GRK2 aptamer HTS 0.
`O=C(c1ccccc1)N1CCN(c2ccc(NCc3ccc4c(c3)OCO4)cc2)CC1` gave Rtt109 Vps75 -3, Rce1 inh inactive, ALR H2O2 inh 89*, Efflux pump mplx 0 and GRK2 aptamer HTS 1.
Cc1ccc(Cl)cc1NC(C#N)c1ccccc1 (stereo not drawn) was read as HDAC3 inh -1, Rtt109 Vps75 16, Rce1 inh inactive, Efflux pump mplx 0 and GRK2 aptamer HTS 0.
`COc1c(C(CC(C)C)OC(C)=O)ccc2c1C(=O)OCc1cc(C)cc(O)c1O2` (stereo not drawn) gave HDAC3 inh 34*, Rtt109 Vps75 3, Rce1 inh inactive, ALR H2O2 inh -57, Efflux pump mplx 0 and GRK2 aptamer HTS 1.
CC1CCCCN1c1nnc(N)s1 (stereo not drawn) was read as HDAC3 inh -1, Rtt109 Vps75 -6, Rce1 inh inactive, ALR H2O2 inh 53, Efflux pump mplx 0 and GRK2 aptamer HTS 0.
Screening Cc1cccc(N(C(=O)CCC(=O)Nc2cc(C)on2)C(C(=O)NC2CCCC2)c2cccnc2)c1 (stereo not drawn) returned HDAC3 inh 6, Rtt109 Vps75 9, Rce1 inh inactive, ALR H2O2 inh -10, Efflux pump mplx 0 and GRK2 aptamer HTS 0.
Screening O=C(Nc1ccccc1)/C(=C/c1cccnc1)NC(=O)c1ccccc1 returned HDAC3 inh 1, Rtt109 Vps75 -13, Rce1 inh inactive, ALR H2O2 inh -2, Efflux pump mplx 0 and GRK2 aptamer HTS 0.
`C=C(C)CN=c1scc(C)n1/N=C/c1ccco1` gave HDAC3 inh 5, Rtt109 Vps75 -6, Rce1 inh inactive, ALR H2O2 inh 99*, Efflux pump mplx 0 and GRK2 aptamer HTS 1.
For O=C(NC(=S)N1CCCCCC1)c1ccccc1Cl the results were HDAC3 inh 2, Rtt109 Vps75 2, Rce1 inh inactive, Efflux pump mplx 0 and GRK2 aptamer HTS 2.
Screening O=C(NC(CSC(=O)c1ccccc1)C(=O)O)OCc1ccccc1 (stereo not drawn) returned Rtt109 Vps75 5.
Cc1csc(NC(=O)CSc2nccn2C)n1 was read as HDAC3 inh -12, Rtt109 Vps75 -8, Rce1 inh inactive, ALR H2O2 inh 96*, Efflux pump mplx 0 and GRK2 aptamer HTS 2.

Screening results deposited in PubChem BioAssay by several laboratories.
